Compounds without any hit were thinned out: in the full panel of roughly 83,000, 20% have a hit.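 Negative percent growth values reflect cell death: -40 means 40% of the cells present at the start died, and -100 means all died.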 Values without a mark were called inactive. Activity calls are given as the source filed them.

This assay has as its system HS 578T breast. The assay is described as follows: NCI-60 one-dose screen, 48 h (100 = growth as untreated, 0 = no growth, -100 = all killed). Particulars: 10 µM. The protocol: Growth inhibition of the HS 578T human tumor cell line is measured as a screen for anti-cancer activity. Cells are grown in 96 well plates and exposed to the test compound for 48 hours. Compounds are tested at a single concentration, which is 10^-5 M for most compounds. The reported endpoint is percent growth (GI% or GIPRCNT), where numbers from 0 - 100% represent growth inhibition, and numbers from -100% - 0 represent cell death. For example, a value of 40 represents 60% growth inhibition. A value of 0 means no net growth occurred over the course of the experiment. A value of -40 indicates 40% of cells at the beginning of the experiment died by the end of the experiment. A value of -100 means all cells are dead at the end of the experiment.
NCI-60 Human Tumor Cell Lines Screen was performed using the standard one-dose NCI protocol, which is described in more detail at https://dtp.cancer.gov/discovery_development/nci-60/default.htm.
Compounds with GIPRCNT values below 10 were considered active. Activity score was based on GIPRCNT using the following formula: […]
Score is 0 for GIPRCNT values of 100 or above, 50 for GIPRCNT values of 0, and 100 for GIPRCNT values of -100.
On to `CSC1=NC(=Nc2c(C)cccc2C)C2(CCC(C(C)(C)C)CC2)N1c1ccc(Cl)cc1` (stereo not given), for which the growth is 65.9%.

Consider `C#CC[C@@H]1C[C@]2(C)[C@H]3CC[C@@H]4[C@H]5C(C(=C)C)CC[C@]5(C(=O)NCCCCCCCCN)CC[C@@]4(C)[C@]3(C)CC[C@H]2C(C)(C)[C@H]1OC(C)=O` (stereo not given in full), for which the growth is 109%.

For `C/C(CC(=O)NNc1ccc([N+](=O)[O-])cc1)=N\Nc1ccc([N+](=O)[O-])cc1`, the growth is 86.2%.

For the compound `NC(=O)c1noc(C(=O)c2ccccc2)c1N`, the growth is 112%.

Regarding `Nc1ncnc2c1N=C(c1ccc(F)cc1)CC(c1sc(Cl)nc1Cl)N2` (stereo not given), the growth was 92.5%.

Turning to `O=C(Nc1cnc(C(F)(F)F)cn1)c1cc(Cl)ccc1O`, the growth is 8.53% (active).

With `COc1ccc2[nH]c(O)c(/C=c3/ccc4c(c3)N=C(c3ccc(F)cc3)N=4)c2c1`, the growth is 51.1%.

With `CCCOC(=O)C1c2cc3c(cc2CC(C)C1C(=O)OCCC)OCO3` (stereo not given), the growth is 103%.

With `CCOC(=O)c1sc2nc(-c3cc4ccccc4o3)cc(-c3ccc(Cl)cc3)c2c1N`, the growth is 91.9%.

On to `COc1ccc2c(c1)N(CCO)C1=C(C(=O)OC1)C2c1cccc(Br)c1` (stereo not given), for which the growth was 10.7%.

Turning to `Cc1cc(C)c(C#N)c(SCC(=O)c2sc3c(C#N)c(C)cc(C)[n+]3c2[O-])n1`, the growth is 21.8%.

For `Fc1cc(-c2nnc3sc(-c4ccc(Cl)cc4)nn23)c(Cl)cc1Cl`, the growth was 66.1%.

`CCc1ccc(Nc2ncnc3c2cnn3-c2cccc(Br)c2)cc1`: the growth was 103%.

Regarding `Cn1nc(C(F)(F)F)cc1-c1cc(Cl)c(OCc2ccc(Cl)cc2)c(-c2ccc(Cl)c(C(F)(F)F)c2)c1O`, the growth is -5.65% (active).

Regarding `Cc1ccc(/C=C/C(=N/N=C(N)N)c2ccccc2)cc1`, the growth is -5.3% (active).

As for `COc1ccc2c(c1)CCCC21C(=O)Nc2c(Cl)cccc21` (stereo not given), the growth was 85.8%.

For the compound `CC(C)(C)NC(=O)C(OC(=O)C1CCc2cc(F)ccc2O1)c1ccccc1Cl` (stereo not given), the growth was 99.7%.

With `COc1cc(C)cc2oc3oc(=O)c(-c4csc(-c5cc6ccccc6oc5=O)n4)cc3c(=O)c12`, the growth is 120%.

With `Nc1nc2ccc([C@@H]3Nc4ccc5[nH]ncc5c4[C@H]4[C@H]5CCC(C5)[C@H]43)cc2s1`, the growth was 8.66% (active).

As for `Cc1ccc(NC(=O)c2[nH]c(SCCN(C)C)nc2-c2ccc(F)cc2)cc1C#Cc1cnc2cccnn12`, the growth was 88.3%.

Consider `COc1cc(NCCCCC(C)N)c2nccc(C)c2c1` (stereo not given), for which the growth is 80.2%.

With `O=C(O)C1[S][Sb]([CH](C(=O)O)[CH](C(=O)O)[Sb]2[S]C(C(=O)O)C(C(=O)O)[S]2)[S]C1C(=O)O` (stereo not given), the growth is 101%.

For `Cc1c(C)c(C)c([N+](=O)[O-])c([N+](=O)[O-])c1C`, the growth was 96.5%.

For the compound `Cc1ccc(C2CC(c3cccs3)=NN2c2ccc(S(N)(=O)=O)cc2)s1` (stereo not given), the growth was 97.2%.

For `CN1CCN(Cc2ccc(NC(=O)c3cnc(F)c(C#Cc4cnc(N)c5ncccc45)c3)cc2C(F)(F)F)CC1`, the growth was -10.1% (active).

As to `COc1ccc2c(c1)CCCC21C(=O)Nc2ccccc21` (stereo not given), the growth was 107%.

`CCCCCCCCCCCCCCCc1cc(O)ccc1[N+](=O)[O-]`: the growth was 82.1%.

On to `O=C1OCC2=C1C(c1ccc(Cl)c(Cl)c1)c1cc3c(cc1N2CCO)CCC3` (stereo not given), for which the growth was 5.2% (active).

For `CCCCNCC(O)c1cc2c(Cl)cc(Cl)cc2c2cc(C(F)(F)F)ccc12` (stereo not given), the growth was -51.6% (active).

Turning to `Cc1[nH]nc2ccc3nc(-c4ccc5[nH]ncc5c4)c4c(c3c12)CCCC4`, the growth is -6.38% (active).

Regarding `CCOC(=O)c1ccccc1SC(C[N+](=O)[O-])c1ccccc1` (stereo not given), the growth was 104%.

For the compound `CC1C2CCC(C2)C1COCCOCCO` (stereo not given), the growth was 110%.

Regarding `C/C(=N\OC(=O)Nc1cccc(Cl)c1)c1ccccc1`, the growth was 86.4%.

On to `Cc1nc2ccc(Nc3nc(N4CCOCC4)nc(N4CCN(C)CC4)n3)cc2n1Cc1ccccc1`, for which the growth was 69.3%.

As to `O=C(c1ccccc1)N(CCCCl)C(=O)N(CCCCl)C(=O)c1ccccc1`, the growth is 93.9%.

Consider `Clc1ccccc1Nc1nnc(-c2ccncc2)s1`, for which the growth is 94.9%.

For the compound `Fc1[nH]nc2ccc([C@@H]3Nc4ccc5[nH]ncc5c4[C@H]4C5CCC(C5)[C@@H]34)cc12` (stereo not given in full), the growth is 34.8%.

On to `CCCNC(=S)N/N=C(\C)c1ccccn1`, for which the growth was 32.9%.

`O=C1C=CC(=O)N1c1cccc(N2C(=O)C=CC2=O)c1`: the growth is 114%.

`CNC(=O)c1cc(Oc2ccc(NC(=O)c3[nH]c(SC)nc3-c3ccc(F)cc3)cc2)ccn1`: the growth is 75.7%.

For the origin of these results see PubChem BioAssay (NCI).
